From PubChem BioAssay (NCI)
The panel holds about 83,000 compounds, 20% with a hit somewhere; the sample as a whole holds those more often.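 Compound tested at a single concentration for 48 hours in 96-well plates; a percent growth value below 10 was scored as active.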 Values without a mark were called inactive. Activity calls are given as the source filed them.

What follows are compounds tested on SW-620 colon (assay: NCI-60 one-dose screen, 48 h (100 = growth as untreated, 0 = no growth, -100 = all killed)). Details: 10 µM unless noted.

Question: How did the growth turn out when `O=C(O)c1ccc2c(c1)C(=O)N(Cc1ccccc1)C2=O` was run?
Answer: 98.6%

Question: `O=C1Nc2cc(-c3cccc(O)c3)ccc2/C1=C/c1ccc[nH]1` was tested. Which growth did it give?
Answer: 18.9%

Question: Which growth does the source give for `O=Cc1ccc(-c2cn3ccnc3c(-c3ccc4ncn(Cc5ccccc5)c4c3)n2)cc1` here?
Answer: 95.8%

Question: With `CCc1ccc(CNc2ccc(N3CCOCC3)c(C(=O)O)c2)cc1` as the compound, how does the growth read?
Answer: 111%

Question: How did the growth turn out when `O=C(CCN1CCCC1)c1ccc([N+](=O)[O-])cc1` was run?
Answer: 105%

Question: For `CNCCOc1nc2c3cnccc3cc(-c3cc(OC)c(OC)c(OC)c3)c2c2ccncc12`, which growth is on record?
Answer: 3.63% (active)

Question: For `Nc1c(S(=O)(=O)O)cc2c3c(cccc13)C(=O)OC2=O`, which growth is on record?
Answer: 99.8%

Question: For `Oc1ccc(C(c2ccc(O)cc2)c2ccc(Br)cn2)cc1`, which growth is on record?
Answer: 102%

Question: For `CCCCOc1ccc(/C=N/Nc2cc(C)nc3ccc(Br)cc23)cc1`, which growth is on record?
Answer: -70.5% (active)

Question: For `CC1(C)NCCC[C@]2(C)[C@H]3CC(=O)[C@H]4[C@@H]5C[C@](C)(CO)CC[C@]5(C)CC[C@@]4(C)[C@]3(C)CC[C@@H]12`, which growth is on record?
Answer: 98.6%

Question: `N#Cc1cc(-c2nc3ccccc3s2)c(=O)n(NS(=O)(=O)c2ccccc2)c1N` was tested. Which growth did it give?
Answer: 100%

Question: For `O=S(=O)(NCCNc1nccc(-c2c(-c3cccc(O)c3)nc3occn23)n1)c1cccc(F)c1`, which growth is on record?
Answer: 115%

Question: Which growth does the source give for `c1ccc2c(-c3c[nH]c4ccccc34)c3c(cc2c1)[nH]c1ccccc13` here?
Answer: 42.6%

Question: How did the growth turn out when `O=C(/C=C(/C=C/c1csc2ccccc12)OB(F)F)/C=C/c1csc2ccccc12` was run?
Answer: 5.19% (active)

Question: For `Cc1ccc(-c2csc(NC(=O)CSc3nc(-c4ccccc4)cc(=O)[nH]3)n2)cc1`, which growth is on record?
Answer: 96.2%

Question: `COc1ccc2nc(-c3ccc(-c4noc(-c5cc(OC)c(OC)c(OC)c5)n4)cc3)[nH]c2c1` was tested. Which growth did it give?
Answer: 63.8%

Question: With `Fc1ccc(-c2cn3c(nc4ccccc43)c(-c3ccccc3)n2)cc1` as the compound, how does the growth read?
Answer: 95.8%

Question: Which growth does the source give for `CCNC(=O)Oc1ccc(/C(=C(\C)c2ccccc2)c2ccc(OCCN3CCCCC3)cc2)cc1` here?
Answer: 59.1%

Question: `CCCCOc1ccc(/C(C)=N/Nc2cc(C)nc3ccc(Br)cc23)cc1` was tested. Which growth did it give?
Answer: 5.89% (active)

Question: `N#Cc1cccc(-c2ccc3c(c2)NC(=O)/C3=C\c2ccc[nH]2)c1` was tested. Which growth did it give?
Answer: 51.6%

Question: `O=C(NNc1nc2c(F)cccc2n2cccc12)c1cnccn1` was tested. Which growth did it give?
Answer: 29%

Question: Which growth does the source give for `CN(C)CCC(=O)c1ccc([N+](=O)[O-])cc1` here?
Answer: 106%

The compounds below were run on MCF7 breast in the same assay as above. Details: 10 µM unless noted.

Question: For `COc1ccc(OC)c(CCn2cncc2-c2c[nH]c3ccccc23)c1`, which growth is on record?
Answer: 71%

Question: Which growth does the source give for `COCCCN1CC(O)=C(c2nc(-c3ccc(C)cc3)cs2)C1=N` here?
Answer: 360%

Question: How did the growth turn out when `O=C(CCN1CCCC1)Nc1ccc2c(Nc3ccc(Br)cc3)c3ccccc3nc2c1` was run?
Answer: -66.8% (active)

Question: With `O=C(Cn1c[n+](CC(=O)c2ccc(-c3ccccc3)cc2)c2ccccc21)Nc1cccc2cccnc12` as the compound, how does the growth read?
Answer: 12.6%

Question: With `CCN1Cc2nc3sc(C)c(C)c3c(=O)n2C=C1C` as the compound, how does the growth read?
Answer: -41.8% (active)

Question: `Cc1ccc(-n2c3c(c(-c4ccccc4)c2-c2ccccc2)C2=NCCN2C=N3)cc1` was tested. Which growth did it give?
Answer: 86.8%

Question: Which growth does the source give for `CCCCC[n+]1ccc(SCC(=O)N(C)c2ccc(Oc3ccccc3)cc2)c2ccccc21` here?
Answer: 95.7%

Question: For `COc1cc(OC)cc(C(=O)C[n+]2cccc3cc[nH]c32)c1`, which growth is on record?
Answer: 94.2%

Question: Which growth does the source give for `CCOC(=O)[C@@H]1CCCN(S(=O)(=O)c2ccc(S(=O)(=O)N(CC)CC)c(F)c2)C1` here?
Answer: 61.8%

Question: With `Cn1ccc2c1CC1CN(Cc3ccco3)C(=O)C1C2C(=O)O` (centres undefined) as the compound, how does the growth read?
Answer: 95.7%

Question: With `O=C(NO)c1ccc(-n2nc(-c3ccccc3)c3ccccc32)cc1` as the compound, how does the growth read?
Answer: 22.4%

Question: For `COc1ccc(CC(C)=C(c2ccc(OCCN3CCCCCC3)cc2)c2ccc(OCCN3CCCCCC3)cc2)cc1`, which growth is on record?
Answer: -90.2% (active)

Question: `Nc1n[nH]c2cccc(C#Cc3cccc(C(=O)Nc4cccc(C(F)(F)F)c4)c3)c12` was tested. Which growth did it give?
Answer: 71.6%

Question: `Cc1ccc(C(=O)/C(=C/c2ccc([N+](=O)[O-])cc2)SCc2ccc(Cl)cc2)cc1` was tested. Which growth did it give?
Answer: 12.8%

Question: For `O=C(O)c1ccc2c(c1)C(=O)N(Cc1ccccc1)C2=O`, which growth is on record?
Answer: 95.3%

Question: With `O=C1Nc2cc(-c3cccc(O)c3)ccc2/C1=C/c1ccc[nH]1` as the compound, how does the growth read?
Answer: 10.5%

Question: Which growth does the source give for `O=Cc1ccc(-c2cn3ccnc3c(-c3ccc4ncn(Cc5ccccc5)c4c3)n2)cc1` here?
Answer: 52.2%

Question: `CCc1ccc(CNc2ccc(N3CCOCC3)c(C(=O)O)c2)cc1` was tested. Which growth did it give?
Answer: 86.2%

Question: `O=C(CCN1CCCC1)c1ccc([N+](=O)[O-])cc1` was tested. Which growth did it give?
Answer: 87.6%

Question: For `CNCCOc1nc2c3cnccc3cc(-c3cc(OC)c(OC)c(OC)c3)c2c2ccncc12`, which growth is on record?
Answer: -0.459% (active)

Question: `Nc1c(S(=O)(=O)O)cc2c3c(cccc13)C(=O)OC2=O` was tested. Which growth did it give?
Answer: 94.8%

Question: With `Oc1ccc(C(c2ccc(O)cc2)c2ccc(Br)cn2)cc1` as the compound, how does the growth read?
Answer: -20.5% (active)

Question: With `CCCCOc1ccc(/C=N/Nc2cc(C)nc3ccc(Br)cc23)cc1` as the compound, how does the growth read?
Answer: -52.1% (active)

Question: Which growth does the source give for `CC1(C)NCCC[C@]2(C)[C@H]3CC(=O)[C@H]4[C@@H]5C[C@](C)(CO)CC[C@]5(C)CC[C@@]4(C)[C@]3(C)CC[C@@H]12` here?
Answer: 87.3%

Question: `N#Cc1cc(-c2nc3ccccc3s2)c(=O)n(NS(=O)(=O)c2ccccc2)c1N` was tested. Which growth did it give?
Answer: 105%

Question: With `O=S(=O)(NCCNc1nccc(-c2c(-c3cccc(O)c3)nc3occn23)n1)c1cccc(F)c1` as the compound, how does the growth read?
Answer: 57%

Question: `c1ccc2c(-c3c[nH]c4ccccc34)c3c(cc2c1)[nH]c1ccccc13` was tested. Which growth did it give?
Answer: 30.9%

Question: Which growth does the source give for `O=C(/C=C(/C=C/c1csc2ccccc12)OB(F)F)/C=C/c1csc2ccccc12` here?
Answer: 39.9%

Question: Which growth does the source give for `Cc1ccc(-c2csc(NC(=O)CSc3nc(-c4ccccc4)cc(=O)[nH]3)n2)cc1` here?
Answer: 82.9%

Question: Which growth does the source give for `CCCC/C=N/NC(=S)NCc1ccccc1` here?
Answer: 87.7%

Question: `COc1ccc2nc(-c3ccc(-c4noc(-c5cc(OC)c(OC)c(OC)c5)n4)cc3)[nH]c2c1` was tested. Which growth did it give?
Answer: 41.3%

Question: With `Fc1ccc(-c2cn3c(nc4ccccc43)c(-c3ccccc3)n2)cc1` as the compound, how does the growth read?
Answer: 92.8%

Question: `CCNC(=O)Oc1ccc(/C(=C(\C)c2ccccc2)c2ccc(OCCN3CCCCC3)cc2)cc1` was tested. Which growth did it give?
Answer: 25.8%

Question: How did the growth turn out when `CCCCOc1ccc(/C(C)=N/Nc2cc(C)nc3ccc(Br)cc23)cc1` was run?
Answer: 21.3%

Question: `N#Cc1cccc(-c2ccc3c(c2)NC(=O)/C3=C\c2ccc[nH]2)c1` was tested. Which growth did it give?
Answer: 10.1%

Question: For `O=C(NNc1nc2c(F)cccc2n2cccc12)c1cnccn1`, which growth is on record?
Answer: 10.5%

Question: `CN(C)CCC(=O)c1ccc([N+](=O)[O-])cc1` was tested. Which growth did it give?
Answer: 89.4%
